Screens from PubChem.
Compounds with a hit are over-represented: about 6.5% of the library has one in this group of screens.
FMDV antiviral: antivirals against foot and mouth disease virus | FMDV antiviral cell-based qHTS | Potency, µM (highest dose often 57.9 µM), usual class: inhibitors | 410,000 tested, 1.2% active; calls by dose curve; tested in HEK293T cells; also: read-out not given here; nearly all actives have a fitted effect of over 45% in size
VACV Venus inh: inhibitors of vaccinia virus (Venus reporter) | 330,000 tested, 0.46% active | Vaccinia virus Venus reporter expression, fluorescence | Potency, µM (highest dose often 36.5 µM), hits mostly inhibitors; calls by dose curve; tested in A549 cells; also: nearly all actives have a fitted effect of over 30% in size
Lassa entry inh: Lassa virus entry inhibition; Potency, µM (doses to about 37.9 µM), actives largely listed as inhibitors; AID 540256; Lassa virus pseudotype entry inhibition, cell reporter; 300,000 tested, 1.2% active; calls by dose curve; tested in HEK293 cells; also: nearly all actives have a fitted effect of over 50% in size
HCMV inh: blocks human cytomegalovirus replication. HFF cells, HCMV-luciferase reporter, 72 h; hits give low values. activity change, negative = inhibition, % at 57.5 µM. 410,000 tested, 4.5% active; in the data active = activity change below about -60%; inconclusive = no clear call, values can overlap the other calls; inactive = above about -39%
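Two compound doses tested in HFFs infected with HCMV-luciferase, MOI 1 PFU/cell, 72 h at 37C. Lysate luminescence read with OneGlo; data normalized against buffer-only and 10uM Salinomycin inhibitor controls.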
Marburg entry inh: Marburg virus entry inhibition | Marburg virus pseudotyped entry inhibition, cell reporter | Potency, µM (titrated, usually from 37.8 µM), hits mostly inhibitors | 300,000 tested, 1.8% active; calls by dose curve; tested in HEK293 cells
Vaccinia mCherry: vaccinia inhibition (mCherry reporter); Vaccinia virus mCherry reporter infection, fluorescence; Potency, µM (top dose mostly 36.5 µM), most hits filed as inhibitors; 310,000 tested, 0.63% active; calls by dose curve; tested in A549 cells; also: nearly all actives have a fitted effect of over 35% in size
Of the large screens only hits and unclear results are named; the others gave an inactive call.

O=C(N/N=C/c1ccccc1)c1ccc2c(c1)OCO2	HCMV inh inconclusive (no result: VACV Venus inh, Lassa entry inh, Marburg entry inh, Vaccinia mCherry)
COc1cc(-c2cc(C)c3cccc(OC)c3n2)cc2c1OCCN(C(=O)Cn1nc(C)cc1C)C2	none (no result: Lassa entry inh, HCMV inh, Marburg entry inh)
COCC(=O)Nc1cc(C(=O)N2CC3CCC2C3)c2c(c1)nc(-c1ccncc1)n2C (stereo not drawn)	none (no result: Lassa entry inh, HCMV inh, Marburg entry inh)
COc1ccc2ncn(-c3ccccc3)c2c1	HCMV inh inconclusive (no result: VACV Venus inh, Vaccinia mCherry)
CC(=O)N1CCN(c2cc(-c3ccccc3)nc3cc(-c4cccc(Cl)c4)nn23)CC1	FMDV antiviral 17.8µM, VACV Venus inh inconclusive, HCMV inh -89.4, Vaccinia mCherry inconclusive (no result: Lassa entry inh, Marburg entry inh)
Cc1ccc(Nc2nc(N)c([N+](=O)[O-])c(N3CCC(C)CC3)n2)cc1C	Marburg entry inh 14.1µM
CCCCC1CN(CCNC(=O)c2ccccn2)Cc2ccccc2O1 (stereo not drawn)	none (no result: Lassa entry inh, HCMV inh, Marburg entry inh)
Cc1cc(-c2ccnc(-n3ncc(C(=O)N4CCCCC4c4cccnc4)c3C3CC3)n2)c(C)s1 (stereo not drawn)	none (no result: Lassa entry inh, HCMV inh, Marburg entry inh)
CCN(CC)c1ccc(C(=O)OCc2cc(=O)oc3cc(O)ccc23)cc1	FMDV antiviral inconclusive, Lassa entry inh 14.6µM, HCMV inh -103.5, Marburg entry inh inconclusive, Vaccinia mCherry inconclusive
CC(C)(C)c1ccc(Oc2ccc(NC(=O)c3ccccc3C(=O)O)cn2)cc1	FMDV antiviral inconclusive, HCMV inh -62.6 (no result: VACV Venus inh, Lassa entry inh, Marburg entry inh, Vaccinia mCherry)
O=[N+]([O-])c1ccc(C2NS(=O)(=O)N=C3CCCCCN32)cc1 (stereo not drawn)	none (no result: VACV Venus inh, Lassa entry inh, Marburg entry inh, Vaccinia mCherry)
COC(=O)c1ccccc1NC(=O)Cn1nnc2sc(-c3ccccc3)cc2c1=O	none
N#CC1(NC(=O)CSc2nc3ccc([N+](=O)[O-])cc3s2)CCCCC1	FMDV antiviral inconclusive, HCMV inh -80.9, Marburg entry inh inconclusive
CCOc1ccc(C(=O)Nc2ccc3nc(N(CC)CC)cc(C)c3c2)cc1	FMDV antiviral 31.6µM, HCMV inh -86.1
CCCCCc1cc(=O)oc2c(C(CCN3CCCC(C)C3)c3ccc(N(C)C)cc3)c(OC)cc(OC)c12 (stereo not drawn)	VACV Venus inh inconclusive, Vaccinia mCherry 11.2µM (no result: Lassa entry inh, HCMV inh, Marburg entry inh)
Cc1cccc(Cl)c1NC(=O)C(Nc1ccccc1)c1ccccc1F (stereo not drawn)	none (no result: FMDV antiviral, VACV Venus inh, Lassa entry inh, Marburg entry inh, Vaccinia mCherry)
COc1ccc(NC(=O)c2ccccc2[N+](=O)[O-])cc1	HCMV inh inconclusive
CC1CC(C)CN(S(=O)(=O)c2ccc3c(c2)oc(=O)n3CC(=O)N(C)Cc2ccccc2)C1 (stereo not drawn)	VACV Venus inh inconclusive, HCMV inh -79.0, Vaccinia mCherry inconclusive (no result: Lassa entry inh, Marburg entry inh)
O=C(COc1ccc(-c2nnco2)cc1)Nc1ccc(C(F)(F)F)cc1	HCMV inh -75, Marburg entry inh inconclusive
COc1ccc(C2C(C#N)=C(N)Oc3c2ccc2cccnc32)cc1OC (stereo not drawn)	VACV Venus inh inconclusive, Lassa entry inh inconclusive, HCMV inh -101, Marburg entry inh inconclusive, Vaccinia mCherry 8.9µM
COc1cccc(C(=O)/C=C/c2ccc(OCC#N)c(OC)c2)c1	FMDV antiviral inconclusive, VACV Venus inh inconclusive, Lassa entry inh inconclusive, HCMV inh -100, Marburg entry inh 15µM, Vaccinia mCherry inconclusive
COc1ccc(/C=C/C(=O)NC(=S)NCCc2ccc(OC)c(OC)c2)cc1	FMDV antiviral inconclusive, VACV Venus inh inconclusive, HCMV inh -61.8, Marburg entry inh inconclusive, Vaccinia mCherry inconclusive
CNc1nc2cnc(Nc3ccccn3)cc2n1-c1cc(OC)c(OC)c(OC)c1	none (no result: FMDV antiviral, VACV Venus inh, Lassa entry inh, Marburg entry inh, Vaccinia mCherry)
COc1cccc(/C=N/NC(=O)CSCC(=O)Nc2ccccc2)c1O	Lassa entry inh inconclusive, HCMV inh -93, Marburg entry inh 21µM (no result: VACV Venus inh, Vaccinia mCherry)
Cc1ccc(-c2nnc(-c3ccccc3)c(-c3ccccc3)n2)cc1	HCMV inh inconclusive
CN(Cc1ccc2c(c1)CN(C(=O)c1cccc(N(C)C)c1)CCO2)Cc1cc(C2CC2)n[nH]1	none (no result: Lassa entry inh, HCMV inh, Marburg entry inh)
O=[N+]([O-])c1cccc(N/N=C/c2cc([N+](=O)[O-])ccc2O)c1	Lassa entry inh inconclusive, Marburg entry inh inconclusive
COc1ccc(C(=O)NCCSc2c(C)[nH]c3ccccc23)cc1	HCMV inh -96.4, Marburg entry inh inconclusive
Cc1ccc(C)c(N2CCN(C(=O)c3cc4ccccc4oc3=O)CC2)c1	HCMV inh -62 (no result: Lassa entry inh, Marburg entry inh)
O=C(CCc1cn(Cc2ccccc2F)c2ccccc12)NCc1ccc(Cl)cc1	FMDV antiviral 10µM (no result: Marburg entry inh)
COc1ccc(/C=C/c2nc3ccccc3c(=O)o2)cc1	Lassa entry inh inconclusive, HCMV inh -95, Marburg entry inh inconclusive
COc1cc(C(=O)/C=C/c2cccnc2)c([N+](=O)[O-])cc1OC	FMDV antiviral 14µM, VACV Venus inh 11µM, HCMV inh -100, Vaccinia mCherry 13µM (no result: Lassa entry inh, Marburg entry inh)
COc1ccc(NC(=O)Cn2c(=O)c3cccn3c3ccccc32)cc1	none (no result: Marburg entry inh)
COc1ccc(C(CNC(=O)C(C)Oc2ccc(Br)cc2)N2CCCCC2)cc1 (stereo not drawn)	none (no result: VACV Venus inh, Lassa entry inh, Marburg entry inh, Vaccinia mCherry)
CCOC(=O)c1ccc(NC(=O)c2cn(-c3ccccc3)nc2-c2ccncc2)cc1	FMDV antiviral inconclusive, Marburg entry inh 7.1µM
C[C@H]1C=CCC(=O)N[C@@H](c2ccc3ccccc3c2)[C@@H](C)C=CCC(=O)N[C@@H]1c1ccc2ccccc2c1	none (no result: FMDV antiviral, VACV Venus inh, Lassa entry inh, HCMV inh, Vaccinia mCherry)
NC1N=CC(c2cc3ccccc3oc2=O)S1 (stereo not drawn)	none (no result: FMDV antiviral, VACV Venus inh, Lassa entry inh, HCMV inh, Vaccinia mCherry)
COC(=O)C(C)Sc1ccc2nnc(-c3ccc(F)cc3)n2n1 (stereo not drawn)	Lassa entry inh inconclusive (no result: VACV Venus inh, Vaccinia mCherry)
Cc1nc2ccc(NC(=O)c3nn(CC(C)C)c(=O)c4ccccc34)cc2s1	HCMV inh -62.1, Vaccinia mCherry inconclusive
CCOc1ccc(NC(=O)c2cccc3ccccc23)cc1	none (no result: VACV Venus inh, Lassa entry inh, Marburg entry inh, Vaccinia mCherry)
O=S(=O)(c1ccccc1)N1N=C(c2ccc(Br)cc2)CC1c1ccco1 (stereo not drawn)	HCMV inh -60 (no result: Lassa entry inh, Marburg entry inh)
COc1cc([C@@H]2c3cc4c(cc3[C@@H](O)[C@H]3COC(=O)[C@H]23)OCO4)cc(OC)c1O	VACV Venus inh inconclusive, Vaccinia mCherry 11.2µM (no result: FMDV antiviral, Lassa entry inh, HCMV inh, Marburg entry inh)
CC(=O)N1CCC2(CC1)C/C(=N\NC(=S)Nc1ccccc1F)c1cc(O)ccc1O2	Lassa entry inh inconclusive, HCMV inh -82.4, Marburg entry inh inconclusive, Vaccinia mCherry inconclusive
Cc1ccc(S(=O)(=O)N(C)c2ccc(OCC(=O)Nc3ccc(C(=O)N(C)C)cc3)cc2)cc1C	none
CCN(CC)CCNC(=O)c1ccc(NC(=O)c2cn(-c3ccccc3)nc2-c2cccs2)cc1	HCMV inh -98 (no result: VACV Venus inh, Lassa entry inh, Marburg entry inh, Vaccinia mCherry)
CC(NCCC(Cc1ccccc1)c1ccco1)c1ccccc1 (stereo not drawn)	none (no result: Lassa entry inh, Marburg entry inh)
O=C(CSc1nnc(-c2ccc(O)cc2)o1)Nc1ccccc1Br	Lassa entry inh inconclusive, Vaccinia mCherry inconclusive
